29 molecules from ChEMBL document CHEMBL1157539, “Thousands of chemical starting points for antimalarial lead identification” (Nature, 2010) can be followed below.

Values joined by “and” are separate entries in the source; they are usually repeats but may differ in a detail not shown here. Equal entries are not always repeated.

Common to all, as to format: functional
In test [1] the test system is Plasmodium falciparum. As to the kind of experiment: GSK_TCMDC: Inhibition of Plasmodium falciparum 3D7 in whole red blood cells, using parasite LDH activity as an index of growth. Test compounds present at 2uM.
Test [2] relates to Plasmodium falciparum. Put plainly: GSK_TCMDC: Inhibition of Plasmodium falciparum Dd2 in whole red blood cells, using parasite LDH activity as an index of growth. Test compounds present at 2uM.
In the next test the test system is HepG2. Put plainly: GSK_TCMDC: Percent inhibition of human HepG2 cell line. Test compounds present at 10uM.

Usually Inhibition stands for how much of the control response was suppressed. High values mean a strong effect, low ones a weak effect. With `Cl.c1ccc2c(NCCCCCCCCCNc3ccnc4ccccc34)ccnc2c1`, the values for the Inhibition with Plasmodium falciparum [1], in the test on Plasmodium falciparum [2] and in the test on HepG2 were 100%, 100% and 57%, respectively.

`Cl.O=S(=O)(Nc1cc2c(cc1O)CCN(C1CCC1)CC2)c1ccc(-c2ccc(F)cc2)cc1`: the figures for the Inhibition in the test with Plasmodium falciparum [1], with Plasmodium falciparum [2] and in the test on HepG2 were 100%, 99% and 16%, respectively.

In the case of `NS(=O)(=O)c1cccc(Br)c1`, the Inhibition with Plasmodium falciparum [1] is 98%; with Plasmodium falciparum [2] it was 0%; with HepG2 it was 0%.

Consider `CC(C)(C)CC(C)(C)c1ccc(O)c(C(=O)Nc2ccc([N+](=O)[O-])cc2)c1`, for which the Inhibition is listed as 97% in the test with Plasmodium falciparum [1], 99% with Plasmodium falciparum [2] and 80% in the test on HepG2.

In the case of `CC(C)(C)CC(=O)Nc1ccc(Nc2cc(-c3ccncc3)cc3ncc(C(N)=O)cc23)cc1`, the results for the Inhibition with Plasmodium falciparum [1], in the test on Plasmodium falciparum [2] and in the test with HepG2 were 97%, 85% and 5%, respectively.

`Cc1ccc(CNC(=O)[C@H](CCCN)Nc2nc(NCC3CCCCC3)ncc2C)cc1.O=C(O)C(F)(F)F`: the Inhibition was 92% in the test on Plasmodium falciparum [1], 5% in the test with Plasmodium falciparum [2] and 1% in the test with HepG2.

For `Cc1noc(C)c1-c1ccc2c(Nc3ccccc3C(C)(C)C)c(C(=O)NC3CCCC3)cnc2c1.Cl`, the figures for the Inhibition in the test with Plasmodium falciparum [1], in the test on Plasmodium falciparum [2] and in the test on HepG2 were 93%, 79% and 27%, respectively.

On to `Cl.O=C(NCCCCN1CCC(c2ccc3c(c2OCCO)CCCC3)CC1)c1ccc(-c2ccc(C(F)(F)F)cc2)cc1`, for which the Inhibition in the test on Plasmodium falciparum [1] was found to be 98%; with Plasmodium falciparum [2], 38%; with HepG2, 100%.

For the molecule `COc1ccc(-c2cccc(CNCc3ccc(F)cc3)c2)cc1S(=O)(=O)NCCN1CCCC1.O=C(O)C(F)(F)F`, the results for the Inhibition with Plasmodium falciparum [1], with Plasmodium falciparum [2] and in the test with HepG2 were 100%, 16% and 20%, respectively.

In the case of `Cn1cncc1CCN(Cc1ccc(-c2ccc(C(F)(F)F)cc2)cc1)C(=O)Cn1c(CCc2cccc(F)c2F)cc(=O)c2cccnc21`, the Inhibition in the test with Plasmodium falciparum [1] worked out at 100%; in the test on Plasmodium falciparum [2] it was 97%; in the test on HepG2 it was 44%.

For the molecule `N#Cc1ccc(C(=O)Nc2ccc(Cl)c(N3CCN(CCc4ccccc4)CC3)c2)cc1.O=C(O)C(F)(F)F`, the Inhibition was found to be 90% with Plasmodium falciparum [1], 35% with Plasmodium falciparum [2] and 5% with HepG2.

Turning to `CC1(CCN2CCC(c3c[nH]c4cnccc34)CC2)CCCc2c(Br)cccc2C1=O.Cl` (configuration not stated), the figures for the Inhibition in the test on Plasmodium falciparum [1], with Plasmodium falciparum [2] and in the test on HepG2 were 100%, 66% and 14%, respectively.

`COc1c(C2CCN(CCCCNC(=O)c3cc(-c4ccc(Cl)cc4)oc3C)CC2)ccc2c1CCCC2`: the Inhibition is given as 97% with Plasmodium falciparum [1], 27% in the test with Plasmodium falciparum [2] and 93% with HepG2.

For the molecule `CC(CCc1ccccc1)NCC(O)c1cccc(C(F)(F)F)c1.Cl` (configuration not stated), the Inhibition is listed as 99% with Plasmodium falciparum [1], 98% with Plasmodium falciparum [2] and 18% in the test with HepG2.

As for `COc1ccccc1-c1cccc2c(NC(=O)Nc3ccc4nccc(N5CCN(C)CC5)c4c3)ccnc12`, the Inhibition in the test on Plasmodium falciparum [1] is recorded as 94%; in the test with Plasmodium falciparum [2], 34%; in the test on HepG2, 3%.

As for `CCCCN(CCCC)/C(=N/c1cccc(Cl)c1Cl)Nc1ccc(C#N)cc1O`, the Inhibition with Plasmodium falciparum [1] was 89%; with Plasmodium falciparum [2] it was 69%; in the test with HepG2, 4%.

With `COc1ccc2ccc(F)c(CCN3CCC(NCc4cc5c(cn4)OCCO5)CC3)c2n1.Cl`, the results for the Inhibition with Plasmodium falciparum [1], in the test on Plasmodium falciparum [2] and with HepG2 were 96%, 36% and 15%, respectively.

On to `COc1cc(-c2nc(-c3ccncc3)c(-c3ccc4c(c3)CCC4=NO)[nH]2)ccc1OCCN1CCCCC1.Cl`, for which the Inhibition in the test with Plasmodium falciparum [1] is reported as 100%; with Plasmodium falciparum [2], 80%; in the test on HepG2 it was 75%.

For the molecule `COc1ccc(NC(=O)[C@H](CC(C)C)Nc2cc(C)nc(Nc3ccccc3)n2)cc1.O=C(O)C(F)(F)F`, the Inhibition with Plasmodium falciparum [1] is on record as 100%; with Plasmodium falciparum [2], 92%; in the test with HepG2 it was 25%.

On to `Cc1cc(-c2cccc(CNC3CCN(C)CC3)c2)ccc1S(=O)(=O)NCCN1CCCC1.O=C(O)C(F)(F)F`, for which the Inhibition with Plasmodium falciparum [1] was found to be 100%; in the test on Plasmodium falciparum [2], 0%; in the test on HepG2 it was 18%.

For `O=C(Nc1cccc(-c2ccc(-c3nc4cc(F)ccc4[nH]3)s2)c1)c1ccncc1`, the results for the Inhibition in the test with Plasmodium falciparum [1], in the test with Plasmodium falciparum [2] and in the test on HepG2 were 96%, 29% and 74%, respectively.

`Oc1ccc2[nH]cc(C3CCN(CCCNCc4ccc(-c5ccccc5)cc4)CC3)c2c1`: the Inhibition was 100% in the test on Plasmodium falciparum [1], 0% in the test on Plasmodium falciparum [2] and 22% in the test on HepG2.

Consider `CN1CCCN(Cc2cccc(-c3ccc(NC(=O)c4ccc(Cl)cc4)cc3)c2)CC1.O=C(O)C(F)(F)F`, for which the Inhibition is listed as 97% in the test with Plasmodium falciparum [1], 35% with Plasmodium falciparum [2] and 31% in the test with HepG2.

`CCCCCCN1CCCN(Cc2ccc(C(=O)Nc3ccc(Cl)cc3)cc2)CC1.O=C(O)C(F)(F)F`: the figures for the Inhibition with Plasmodium falciparum [1], in the test with Plasmodium falciparum [2] and in the test with HepG2 were 89%, 54% and 50%, respectively.

For the molecule `Cc1cc(N2CCCC2)nc(Nc2ccc(NC(=O)Nc3ccccc3)cc2)n1`, the Inhibition with Plasmodium falciparum [1] turned out to be 99%; with Plasmodium falciparum [2], 100%; with HepG2 it was 35%.

For `Clc1cc(Nc2ncnc3sc(C#C[C@H]4CCCN4)cc23)ccc1OCc1cccnc1Cl.O=C(O)C(F)(F)F`, the Inhibition in the test on Plasmodium falciparum [1] worked out at 100%; in the test with Plasmodium falciparum [2], 93%; in the test with HepG2, 9%.

In the case of `O=C(NC1CCCCC1)N(Cc1cccc(-c2ccc(CNC3CCCC3)cc2)c1)C1CCN(Cc2ccccc2)CC1.O=C(O)C(F)(F)F`, the Inhibition stood at 98% in the test with Plasmodium falciparum [1], 89% in the test on Plasmodium falciparum [2] and 37% in the test on HepG2.

On to `CC1CCN(c2nc(C(=O)Nc3ccc(F)cc3C(F)(F)F)c(C(C)C)s2)CC1.O=C(O)C(F)(F)F`, for which the Inhibition with Plasmodium falciparum [1] was determined as 100%; in the test on Plasmodium falciparum [2] it was 66%; in the test on HepG2, 5%.

For the molecule `Cl.N#Cc1ccc2c(c1)CN(CC[C@H]1CC[C@H](NC(=O)/C=C/c3c[nH]c4ccccc34)CC1)CC2`, the Inhibition in the test with Plasmodium falciparum [1] is 92% and 97%; in the test on Plasmodium falciparum [2], 24% and 27%; with HepG2, 20% and 10%.
